# In the supplement of paper PMC6555819:
# What was measured:
# Test in all cases: PBM binding z-score (relative to random genomic background probes); higher = stronger binding; sequences stand for … in GC…GCGATTGACAGCGTAGAATGAAGG
# [1] = system: RARb homodimer (NR concentration 270 nM)
# Procedure, shortened: (§1)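 Scanned fluorescence from custom Agilent 4×180K protein-binding microarrays was regression-normalized. Binding z-scores use random background probes as reference. Ligand-free nuclear receptor dimers were incubated on the arrays for 1 h and detected with antibodies against each partner (one per run).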
# [2] = system: RARg:RXRa (NR concentration 270 nM, RXRa partner concentration 90 nM)
# Procedure, shortened: as §1
# [3] = system: RARg homodimer (NR concentration 270 nM)
# Procedure, shortened: as §1
# [4] = system: RXRa DBDmut IVT, anti-RXR (DBD mutation: RXRa K156A/R161A, NR concentration 90 nM)
# Procedure, shortened: as §1
# [5] = system: RXRa homodimer (NR concentration 180 nM)
# Procedure, shortened: as §1
# [6] = system: THRa:RXRa (NR concentration 90 nM, RXRa partner concentration 90 nM)
# Procedure, shortened: as §1
# [7] = system: THRa homodimer (NR concentration 90 nM)
# Procedure, shortened: as §1
# [8] = system: VDR homodimer (NR concentration 270 nM)
# Procedure, shortened: as §1
Sequence,PBM binding z-score [1],PBM binding z-score [2],PBM binding z-score [3],PBM binding z-score [4],PBM binding z-score [5],PBM binding z-score [6],PBM binding z-score [7],PBM binding z-score [8]
TCTAGTGGGTCACGGAGGTCACACACGACGGGTA,4.95,6.73,7.18,1.53,7.69,4.26,2.34,6.17
TCATATAGGTCAACAGGTGAAAGTCCGTAAGTTA,4.07,6.14,6.02,2.48,5.39,2.94,0.969,1.41
CCGACTCGGGCAAGGTTACCATAACGCACAGCCA,1.08,1.01,0.939,-0.233,1.11,1.19,0.176,-0.43
ATCTCTAAGTAAAAGTTCAGTGAATCCCGAGGAT,2.23,1.54,1.99,1.09,0.961,0.533,-0.127,1.62
CCTAGCAGGCCAGGGTCAATCAAGCATTTCGCTT,2.92,3.32,2.33,0.381,4.06,3.05,0.553,1.07
CGAACTAGGTCAAGGACAGTTAATCTCCGCACGC,3.38,3.88,4.87,1.65,2.89,3.09,2.12,0.602
CCAGACAGGTGAACGGTAACTCAGTCTGGTACGC,0.435,0.292,0.535,-0.0435,0.416,0.0165,-0.646,-0.453
ATCTCTATGTAAGACTCAGTTCAGTGAAGAACGC,0.277,-0.035,0.0537,0.294,-0.183,0.172,0.339,1.16
TAGCCTGGGTCATTGGGCCAGTATAGTACGCATC,2.47,3.67,3.47,0.363,3.04,1.99,-0.547,0.472
CCTAGTTGGTCAGGAGGTCACACTCCGGATATGA,4.21,4.74,4.43,1.03,5.04,3.4,2.46,2.5
GCTCAGAGGACAAGGTCAGAGCTTTGTCCGTAGA,3.68,3.51,4.41,1.18,2.64,3.08,1.34,0.78
TGAATGAGGTTATAAGATCAGGGAGCGTTGCAAA,-0.251,1.37,0.756,0.685,1.8,1.61,-0.245,0.229
ACTATTAGTTGAGACGAGGGAAACCGATAGGTTG,-0.559,0.157,0.307,0.505,0.0988,0.35,-0.716,0.415
TCTATTAGTTGATTTGGGCAACCGAAACAGCGGA,-0.204,0.225,0.0812,1.3,0.406,-0.0733,0.427,0.414
